Experimental data as given in the supplement of paper PMC11732987, “Enantioselective OTUD7B fragment discovery through chemoproteomics screening and high-throughput optimisation” (Communications Chemistry, 2025).

Legend:
Test in all cases: log2 ratio of Biotin-Ahx-Ub-VS probe labelling (fragment/DMSO); higher = less target engagement (more negative = stronger competition), active = hit call of the paper (q ≤ 0.05, log2 ratio ≤ -1)
Settings in all cases: compound concentration: 200 uM; treatment time: 3 h
USP19 = molecular target: T1, USP19 (UniProt O94966)
T1 sequence (whole entry): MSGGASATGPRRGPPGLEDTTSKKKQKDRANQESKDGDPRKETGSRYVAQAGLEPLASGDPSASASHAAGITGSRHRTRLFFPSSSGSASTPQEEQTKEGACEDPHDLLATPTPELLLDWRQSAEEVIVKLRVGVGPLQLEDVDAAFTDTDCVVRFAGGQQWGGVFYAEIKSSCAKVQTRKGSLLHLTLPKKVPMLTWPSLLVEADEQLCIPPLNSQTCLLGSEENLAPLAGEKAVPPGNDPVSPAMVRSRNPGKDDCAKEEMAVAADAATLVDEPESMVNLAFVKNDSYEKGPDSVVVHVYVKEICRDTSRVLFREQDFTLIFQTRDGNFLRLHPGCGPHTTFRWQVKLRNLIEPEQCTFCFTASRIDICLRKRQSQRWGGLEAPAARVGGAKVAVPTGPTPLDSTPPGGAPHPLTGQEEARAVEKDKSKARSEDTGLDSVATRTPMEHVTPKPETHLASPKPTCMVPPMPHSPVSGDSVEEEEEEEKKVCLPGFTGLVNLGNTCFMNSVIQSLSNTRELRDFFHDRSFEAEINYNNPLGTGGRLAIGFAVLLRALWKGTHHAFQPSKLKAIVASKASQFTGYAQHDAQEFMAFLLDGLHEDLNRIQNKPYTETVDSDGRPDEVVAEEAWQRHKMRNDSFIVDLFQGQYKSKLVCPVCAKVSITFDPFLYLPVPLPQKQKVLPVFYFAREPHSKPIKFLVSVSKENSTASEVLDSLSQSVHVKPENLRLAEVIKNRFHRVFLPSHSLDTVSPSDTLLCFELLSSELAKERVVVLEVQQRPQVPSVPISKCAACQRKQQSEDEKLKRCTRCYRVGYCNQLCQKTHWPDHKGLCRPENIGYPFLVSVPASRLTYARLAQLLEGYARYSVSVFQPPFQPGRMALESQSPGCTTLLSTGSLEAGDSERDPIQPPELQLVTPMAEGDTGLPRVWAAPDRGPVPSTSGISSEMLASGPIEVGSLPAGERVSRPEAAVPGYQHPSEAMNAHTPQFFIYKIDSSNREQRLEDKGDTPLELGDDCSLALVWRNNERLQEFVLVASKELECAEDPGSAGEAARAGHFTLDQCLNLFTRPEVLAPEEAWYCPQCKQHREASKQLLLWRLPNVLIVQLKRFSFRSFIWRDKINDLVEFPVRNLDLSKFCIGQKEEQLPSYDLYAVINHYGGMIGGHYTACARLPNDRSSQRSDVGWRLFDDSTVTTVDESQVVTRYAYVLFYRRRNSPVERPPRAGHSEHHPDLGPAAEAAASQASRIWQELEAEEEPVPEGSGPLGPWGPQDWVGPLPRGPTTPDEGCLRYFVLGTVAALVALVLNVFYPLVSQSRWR
Summary of the method: (§1)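 Average log2 ratios of fragment over vehicle were obtained by unpaired t-test from global-median-normalised Spectronaut label-free quantities. Proteins with ≥2 unique peptides were included. HEK293T lysate (495 µg per sample) was treated in triplicate with fragment at 200 µM or vehicle for 3 h, then with Biotin-Ahx-Ub-VS at 0.5 µM final for 1 h, and labelled DUBs were NeutrAvidin-enriched and run by diaPASEF LC-MS/MS.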

USP22 = molecular target: T2, USP22 (UniProt Q9UPT9)
T2 sequence (whole entry): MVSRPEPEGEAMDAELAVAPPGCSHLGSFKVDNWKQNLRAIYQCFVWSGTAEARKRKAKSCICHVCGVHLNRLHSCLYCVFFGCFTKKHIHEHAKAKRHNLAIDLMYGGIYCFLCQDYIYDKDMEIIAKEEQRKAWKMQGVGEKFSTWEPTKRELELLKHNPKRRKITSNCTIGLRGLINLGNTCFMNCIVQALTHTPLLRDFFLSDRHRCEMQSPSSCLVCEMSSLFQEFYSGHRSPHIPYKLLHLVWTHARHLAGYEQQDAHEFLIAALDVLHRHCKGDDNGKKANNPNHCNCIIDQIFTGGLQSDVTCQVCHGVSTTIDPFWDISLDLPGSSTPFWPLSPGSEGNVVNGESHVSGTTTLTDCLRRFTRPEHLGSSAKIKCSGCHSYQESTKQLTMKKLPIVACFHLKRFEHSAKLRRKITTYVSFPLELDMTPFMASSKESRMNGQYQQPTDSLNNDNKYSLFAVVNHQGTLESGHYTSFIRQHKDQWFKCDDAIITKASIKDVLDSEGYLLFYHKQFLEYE
Summary of the method: as §1

USP24 = USP24 (UniProt Q9UPU5)
Summary of the method: as §1

USP25 = molecular target: T3, USP25 (UniProt Q9UHP3)
T3 sequence (whole entry): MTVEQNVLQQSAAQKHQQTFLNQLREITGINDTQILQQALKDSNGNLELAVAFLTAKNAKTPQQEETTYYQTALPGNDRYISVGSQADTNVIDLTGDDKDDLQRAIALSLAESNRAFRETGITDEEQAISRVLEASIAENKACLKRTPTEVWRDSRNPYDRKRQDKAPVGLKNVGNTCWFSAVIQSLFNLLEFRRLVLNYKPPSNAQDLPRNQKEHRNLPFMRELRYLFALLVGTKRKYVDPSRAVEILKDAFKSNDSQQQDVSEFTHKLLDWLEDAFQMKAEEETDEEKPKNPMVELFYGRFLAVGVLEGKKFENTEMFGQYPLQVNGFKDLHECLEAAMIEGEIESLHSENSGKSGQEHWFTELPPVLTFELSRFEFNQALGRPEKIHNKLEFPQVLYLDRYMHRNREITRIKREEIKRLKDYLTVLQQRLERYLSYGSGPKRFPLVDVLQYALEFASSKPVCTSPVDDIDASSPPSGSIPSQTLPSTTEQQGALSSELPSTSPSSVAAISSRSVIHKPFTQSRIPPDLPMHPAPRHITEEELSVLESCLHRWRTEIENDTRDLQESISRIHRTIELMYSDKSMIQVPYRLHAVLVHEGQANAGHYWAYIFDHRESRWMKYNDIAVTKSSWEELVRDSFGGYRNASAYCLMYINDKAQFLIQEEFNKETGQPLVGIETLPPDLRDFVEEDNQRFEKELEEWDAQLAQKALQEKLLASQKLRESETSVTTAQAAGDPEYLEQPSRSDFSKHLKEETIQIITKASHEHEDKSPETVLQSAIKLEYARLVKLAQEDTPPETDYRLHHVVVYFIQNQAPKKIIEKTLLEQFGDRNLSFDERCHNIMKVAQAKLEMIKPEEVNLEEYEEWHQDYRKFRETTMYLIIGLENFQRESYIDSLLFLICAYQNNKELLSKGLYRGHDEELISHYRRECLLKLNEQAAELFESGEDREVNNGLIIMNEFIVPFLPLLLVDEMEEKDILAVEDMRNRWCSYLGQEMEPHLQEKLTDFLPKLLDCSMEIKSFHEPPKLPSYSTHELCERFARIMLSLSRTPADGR
Summary of the method: as §1

USP28 = molecular target: T4, USP28 (UniProt Q96RU2)
T4 sequence (whole entry): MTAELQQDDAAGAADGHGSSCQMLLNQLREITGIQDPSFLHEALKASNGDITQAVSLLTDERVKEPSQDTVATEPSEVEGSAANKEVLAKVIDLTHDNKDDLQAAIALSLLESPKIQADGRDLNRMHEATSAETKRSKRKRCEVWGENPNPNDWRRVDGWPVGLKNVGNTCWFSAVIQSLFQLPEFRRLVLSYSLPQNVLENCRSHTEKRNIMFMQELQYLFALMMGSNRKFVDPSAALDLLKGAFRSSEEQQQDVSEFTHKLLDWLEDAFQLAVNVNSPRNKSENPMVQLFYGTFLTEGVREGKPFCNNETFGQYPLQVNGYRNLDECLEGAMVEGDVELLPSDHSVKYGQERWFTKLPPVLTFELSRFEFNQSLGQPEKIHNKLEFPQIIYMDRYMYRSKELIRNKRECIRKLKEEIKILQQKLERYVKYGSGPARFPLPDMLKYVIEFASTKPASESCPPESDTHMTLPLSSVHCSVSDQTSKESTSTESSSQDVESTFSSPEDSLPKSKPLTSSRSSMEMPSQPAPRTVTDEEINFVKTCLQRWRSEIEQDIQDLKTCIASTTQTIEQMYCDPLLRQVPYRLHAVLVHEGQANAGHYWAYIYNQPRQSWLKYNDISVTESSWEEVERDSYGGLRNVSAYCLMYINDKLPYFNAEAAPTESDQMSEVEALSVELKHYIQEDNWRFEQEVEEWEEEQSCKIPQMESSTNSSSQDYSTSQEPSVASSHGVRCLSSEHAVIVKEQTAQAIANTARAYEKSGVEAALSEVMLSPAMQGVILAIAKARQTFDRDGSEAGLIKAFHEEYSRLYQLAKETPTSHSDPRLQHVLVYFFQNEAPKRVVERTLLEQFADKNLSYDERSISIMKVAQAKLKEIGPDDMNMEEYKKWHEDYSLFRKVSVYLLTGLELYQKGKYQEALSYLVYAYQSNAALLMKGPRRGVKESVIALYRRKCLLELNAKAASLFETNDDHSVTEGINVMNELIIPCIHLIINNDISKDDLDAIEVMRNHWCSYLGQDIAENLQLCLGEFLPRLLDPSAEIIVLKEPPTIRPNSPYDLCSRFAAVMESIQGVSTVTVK
Summary of the method: as §1

Measured: log2 ratio of Biotin-Ahx-Ub-VS probe labelling

Chain of USP24 (Q9UPU5 whole entry): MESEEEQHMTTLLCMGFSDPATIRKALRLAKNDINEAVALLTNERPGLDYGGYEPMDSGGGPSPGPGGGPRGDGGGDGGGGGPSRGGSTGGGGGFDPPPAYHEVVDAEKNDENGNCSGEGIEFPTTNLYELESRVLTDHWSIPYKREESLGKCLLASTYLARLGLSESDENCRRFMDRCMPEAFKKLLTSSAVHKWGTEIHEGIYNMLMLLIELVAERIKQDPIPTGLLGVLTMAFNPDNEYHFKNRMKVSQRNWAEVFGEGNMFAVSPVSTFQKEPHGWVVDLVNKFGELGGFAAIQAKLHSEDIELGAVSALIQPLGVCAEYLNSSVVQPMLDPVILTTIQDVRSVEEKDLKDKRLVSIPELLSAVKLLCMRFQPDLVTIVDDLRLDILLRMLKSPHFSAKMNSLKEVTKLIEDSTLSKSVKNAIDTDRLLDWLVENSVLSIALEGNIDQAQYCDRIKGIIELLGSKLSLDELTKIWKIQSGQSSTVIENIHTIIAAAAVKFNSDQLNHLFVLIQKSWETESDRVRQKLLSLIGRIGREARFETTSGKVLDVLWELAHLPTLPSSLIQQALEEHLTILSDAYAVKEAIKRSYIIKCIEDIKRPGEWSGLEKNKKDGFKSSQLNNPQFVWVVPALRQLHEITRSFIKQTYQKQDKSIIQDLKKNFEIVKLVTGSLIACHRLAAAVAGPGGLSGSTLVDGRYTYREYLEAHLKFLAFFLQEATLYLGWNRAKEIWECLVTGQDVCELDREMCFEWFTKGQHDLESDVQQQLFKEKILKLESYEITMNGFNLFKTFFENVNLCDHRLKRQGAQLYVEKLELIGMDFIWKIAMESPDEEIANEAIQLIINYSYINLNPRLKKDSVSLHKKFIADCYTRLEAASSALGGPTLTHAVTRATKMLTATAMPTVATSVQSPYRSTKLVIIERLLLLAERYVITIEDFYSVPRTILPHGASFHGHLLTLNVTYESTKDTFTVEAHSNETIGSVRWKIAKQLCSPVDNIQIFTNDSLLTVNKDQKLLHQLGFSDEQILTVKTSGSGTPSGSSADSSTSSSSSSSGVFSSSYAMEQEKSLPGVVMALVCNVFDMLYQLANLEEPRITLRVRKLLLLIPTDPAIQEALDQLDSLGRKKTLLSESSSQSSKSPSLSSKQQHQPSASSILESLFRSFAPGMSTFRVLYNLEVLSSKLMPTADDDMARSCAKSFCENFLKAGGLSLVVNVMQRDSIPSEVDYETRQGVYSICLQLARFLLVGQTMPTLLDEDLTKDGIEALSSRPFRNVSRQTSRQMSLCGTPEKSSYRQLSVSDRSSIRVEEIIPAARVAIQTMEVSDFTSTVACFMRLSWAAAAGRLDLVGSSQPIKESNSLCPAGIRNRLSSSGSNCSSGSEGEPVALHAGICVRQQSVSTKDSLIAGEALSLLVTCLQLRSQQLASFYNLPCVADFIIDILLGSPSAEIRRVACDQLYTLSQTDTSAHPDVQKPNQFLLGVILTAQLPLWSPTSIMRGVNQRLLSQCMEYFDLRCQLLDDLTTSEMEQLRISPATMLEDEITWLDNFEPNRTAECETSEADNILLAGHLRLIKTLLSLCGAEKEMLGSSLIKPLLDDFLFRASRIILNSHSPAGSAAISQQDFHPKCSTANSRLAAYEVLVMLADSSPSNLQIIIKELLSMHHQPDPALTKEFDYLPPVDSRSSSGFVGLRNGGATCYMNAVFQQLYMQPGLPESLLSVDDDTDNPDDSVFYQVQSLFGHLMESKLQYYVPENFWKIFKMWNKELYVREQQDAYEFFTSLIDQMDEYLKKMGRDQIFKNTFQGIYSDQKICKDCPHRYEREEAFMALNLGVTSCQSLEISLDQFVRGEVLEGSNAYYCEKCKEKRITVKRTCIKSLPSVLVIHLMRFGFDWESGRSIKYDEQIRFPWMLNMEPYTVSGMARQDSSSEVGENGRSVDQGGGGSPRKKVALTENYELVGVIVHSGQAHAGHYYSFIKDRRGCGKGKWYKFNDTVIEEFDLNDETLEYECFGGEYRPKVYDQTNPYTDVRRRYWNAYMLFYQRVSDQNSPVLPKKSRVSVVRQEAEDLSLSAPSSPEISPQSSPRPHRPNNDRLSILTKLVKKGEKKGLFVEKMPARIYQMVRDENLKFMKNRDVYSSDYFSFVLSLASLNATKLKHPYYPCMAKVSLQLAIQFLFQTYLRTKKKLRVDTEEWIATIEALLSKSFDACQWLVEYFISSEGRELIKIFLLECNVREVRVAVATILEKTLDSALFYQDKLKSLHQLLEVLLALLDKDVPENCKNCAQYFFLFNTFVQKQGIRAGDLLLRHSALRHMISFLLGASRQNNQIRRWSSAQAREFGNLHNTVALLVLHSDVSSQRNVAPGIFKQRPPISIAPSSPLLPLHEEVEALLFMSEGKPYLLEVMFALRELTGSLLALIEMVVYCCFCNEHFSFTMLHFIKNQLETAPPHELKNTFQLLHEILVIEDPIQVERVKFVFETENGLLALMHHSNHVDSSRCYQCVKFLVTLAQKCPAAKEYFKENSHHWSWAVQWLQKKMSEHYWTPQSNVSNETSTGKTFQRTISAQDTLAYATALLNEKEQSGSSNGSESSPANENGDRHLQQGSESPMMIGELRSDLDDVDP

Cc1ccc(CC(CO)CNC(=O)CCl)cc1 (stereo not given)
inactive: USP19 -0.487 | USP22 -0.0764 | USP24 -0.554 | USP25 -0.531 | USP28 -0.597
